Only some compounds are listed: those with a hit (about 3.5% of all), similar ones and a draw of the others.
TRb SRC2 PPI: inhibitors of human thyroid hormone receptor beta-SRC2 interaction; P10828; hit rate 0.065% among 280,000; AID 1469; Potency, µM (highest dose often 106 µM), for inactives: at the highest dose activity change, negative = inhibition, most hits filed as inhibitors; TRbeta-SRC2 peptide binding, fluorescence polarization; receptor liganded with 1 µM T3;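 note: plate controls were bound peptide for no effect and peptide without receptor for full effect; nearly all actives have a fitted effect of over 50% in size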
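Polarization signal, normalized between peptide-alone and full complex controls, measured compound effects on T3-liganded human TRb LBD (0.6 uM) binding 20 nM Texas Red SRC2 peptide after 5 hr.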
TexasRed fluor: Texas Red fluorescence interference in TRb-SRC2 counter-screen; hit rate 0.29% among 280,000; AID 1479; TRb/SRC2 Texas Red total fluorescence interference; Potency, µM (highest dose often 106 µM), without a hit: top-dose fluorescence change, negative = quenching; active = well fitted curve in either direction with a large enough effect; inconclusive = small, poorly fitted or top-dose-only effect
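Flags fluorescent or light-absorbing compounds by total fluorescence, S + 2P, at 555 nm excitation and 632 nm emission. Mixture: 20 nM Texas Red SRC2 peptide, 0.6 uM human TRb LBD, 1 uM T3, 5% DMSO; compound exposure 5 h at ambient temperature.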
Tau FP inhib: tau fibrillization inhibition (FP). P10636. K18 P301L tau heparin fibrillization, Alexa594 FP, 6 h. Potency, µM (highest dose often 57.7 µM), without a hit: at the highest dose activity, negative = inhibition, hits mostly inhibitors. hit rate 0.39% among 280,000. AID 1468; note: nearly all actives have a fitted effect of over 55% in size
Target sequence (P10636 561-689 P618L limits assumed): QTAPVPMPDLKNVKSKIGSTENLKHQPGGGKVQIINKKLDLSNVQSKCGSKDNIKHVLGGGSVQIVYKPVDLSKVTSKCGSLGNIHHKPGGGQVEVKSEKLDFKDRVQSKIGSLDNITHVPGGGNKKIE
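Read-out: fluorescence polarization of Alexa 594-labeled tau (0.24 uM), 555 nm excitation, 632 nm emission. Mixtures held 15 uM unlabeled K18 P301L, compound and 20 uM heparin, pH 7 acetate buffer, incubated 6 hr at 37 C.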
JMJD2E inh: JMJD2E (human) inhibition. JMJD2E catalytic domain, FDH-coupled NADH fluorescence (FDH is formaldehyde dehydrogenase). hit rate 1.6% among 230,000. Potency, µM (doses to about 57.1 µM), without a hit: at the top dose activity change, negative = inhibition, actives largely listed as inhibitors. B2RXH2. AID 2147; active = well fitted inhibition curve with a large enough effect, not every such curve was filed as active; inconclusive = small, poorly fitted or top-dose-only effect, or another doubt; inactive = no such curve, though single readings can be large or run the other way;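 note: 0% = wells with enzyme and -100% = buffer wells without enzyme; nearly all actives have a fitted effect of over 50% in size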
Target sequence (B2RXH2 1-337 limits assumed): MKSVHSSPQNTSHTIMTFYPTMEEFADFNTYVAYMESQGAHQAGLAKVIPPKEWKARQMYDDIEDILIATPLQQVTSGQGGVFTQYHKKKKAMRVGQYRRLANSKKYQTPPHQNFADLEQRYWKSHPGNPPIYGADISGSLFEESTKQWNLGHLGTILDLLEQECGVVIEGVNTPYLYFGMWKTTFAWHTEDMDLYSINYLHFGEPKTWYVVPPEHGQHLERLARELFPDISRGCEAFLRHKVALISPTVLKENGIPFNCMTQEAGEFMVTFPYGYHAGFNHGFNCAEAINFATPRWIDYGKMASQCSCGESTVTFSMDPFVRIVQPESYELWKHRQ
Tau fluor cs: counter-screen for tau fibril formation inhibitors | tau K18 P301L Alexa594 fluorescence, heparin fibrillization | Potency, µM (doses to about 57.7 µM), inactives show at the top dose activity change, negative = decrease | hit rate 0.93% among 280,000 | AID 1463; note: nearly all actives have a fitted effect of over 55% in size
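Human K18 P301L tau (15 uM unlabeled plus 0.24 uM Alexa 594-labeled, final) in 100 mM sodium acetate pH 7 was mixed with compound and 20 uM heparin and incubated 6 hr at 37 C.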
Tau fibril ThT: blocks human tau fibril formation measured by thioflavin T. Potency, µM (highest dose often 57.4 µM), for the others: top-dose activity, negative = inhibition, most hits filed as inhibitors. hit rate 2.1% among 270,000. P10636. recombinant tau K18 P301L (four-repeat tau fragment), heparin-induced fibrillization, ThT fluorescence; note: nearly all actives have a fitted effect of over 55% in size
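Heparin-induced fibrillization of the P301L-mutant K18 repeat-domain fragment of human tau was followed by ThT binding in quantitative high-throughput format.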
An asterisk follows results filed as active; ! = a repeat was not active; [ ] = remark or other dose. Unless noted, calls come from the whole dose curve; as a rule, active = well fitted curve in the direction sought with a large enough effect; inconclusive = small, poorly fitted or top-dose-only effect, or another doubt; inactive = no such curve, though single readings can be large; an effect the other way counts as inactive or inconclusive. Unless noted, % is set by controls: 0 for no effect and ±100 for the full control effect; potency is the fitted concentration of half-maximal effect.

Results for CCOC(=O)/C(=N\Nc1ccc(Cl)cc1)c1csc(Nc2ccccc2)n1 ?
TRb SRC2 PPI: -3%; TexasRed fluor: -7%; Tau FP inhib: inconclusive; JMJD2E inh: -2%; Tau fluor cs: 4.5µM*[quencher]; Tau fibril ThT: inconclusive

What do the screens show for `N[C@H](CCC(=O)N[C@H](CSN=O)C(=O)NCC(=O)O)C(=O)O`?
TRb SRC2 PPI: -4%; TexasRed fluor: -1%; Tau FP inhib: inconclusive; JMJD2E inh: inconclusive; Tau fluor cs: -22%; Tau fibril ThT: 22µM*

What do the screens show for `COC(=O)C1=C(C)NC(=O)/C1=C\c1cc(C)n(-c2ccc(F)cc2)c1C`?
TRb SRC2 PPI: -4%; TexasRed fluor: -1%; Tau FP inhib: 1%; JMJD2E inh: 20µM*; Tau fluor cs: inconclusive; Tau fibril ThT: 16µM*

How did COc1ccccc1NS(=O)(=O)c1cc(NC(=O)c2ccc(=O)[nH]c2)ccc1N1CCOCC1 do in these assays?
TRb SRC2 PPI: -5%; TexasRed fluor: 0%; Tau FP inhib: -5%; JMJD2E inh: -5%; Tau fluor cs: -18%; Tau fibril ThT: 5%

How did O=C1c2cccc3cccc(c23)C(=O)N1c1cccnc1 do in these assays?
TRb SRC2 PPI: 4%; TexasRed fluor: 2%; Tau FP inhib: 13µM*; JMJD2E inh: -9%; Tau fluor cs: inconclusive; Tau fibril ThT: -7%

What do the screens show for `S=c1[nH]nc(-c2ccco2)n1/N=C/C(Cl)=C/c1ccccc1`?
TRb SRC2 PPI: 3%; TexasRed fluor: -2%; Tau FP inhib: inconclusive; JMJD2E inh: -10%; Tau fluor cs: inconclusive; Tau fibril ThT: 14µM*

What do the screens show for `COc1ccc(-c2nc(-c3ccccc3)c(-c3cccs3)[nH]2)cc1OC`?
TRb SRC2 PPI: -13%; TexasRed fluor: -8%; Tau FP inhib: inconclusive; JMJD2E inh: inconclusive; Tau fluor cs: 14µM*[quencher]; Tau fibril ThT: inconclusive

Results for COc1ccc(N2CCN(CCNC(=O)Nc3ccc(Cl)cc3)CC2)cc1 ?
TRb SRC2 PPI: -3%; TexasRed fluor: -6%; Tau FP inhib: 16%; JMJD2E inh: 2%; Tau fluor cs: -21%; Tau fibril ThT: -15%

How did CCOC(=O)c1c(C)n(C)c2cc(Br)c(O)c(O)c12 do in these assays?
TRb SRC2 PPI: 7%; TexasRed fluor: -1%; Tau FP inhib: -10%; JMJD2E inh: 3%; Tau fluor cs: -23%; Tau fibril ThT: inconclusive

What do the screens show for `COc1ccc(-c2cc3nc(-c4ccccc4)cc(N4CCC5(CC4)OCCO5)n3n2)cc1`?
TRb SRC2 PPI: -6%; TexasRed fluor: -2%; Tau FP inhib: -12%; JMJD2E inh: inconclusive; Tau fluor cs: -25%; Tau fibril ThT: -15%

Results for CCn1cc(C(=O)N2CCN(c3ccccc3OC)CC2)c(=O)c2cc(S(=O)(=O)N3CCCCC3)ccc21 ?
TRb SRC2 PPI: -11%; TexasRed fluor: 0%; Tau FP inhib: -4%; Tau fluor cs: -25%; Tau fibril ThT: -23%

Results for O=C(C[n+]1ccc(C(=O)N/N=C/c2ccc(O)cc2)cc1)c1ccccc1 ?
TRb SRC2 PPI: 12%; TexasRed fluor: -1%; Tau FP inhib: -16%; JMJD2E inh: inconclusive; Tau fluor cs: inconclusive; Tau fibril ThT: 8.9µM*

What do the screens show for `O=C(COC(=O)c1cccc(C(=O)OCC(=O)c2ccc(Br)cc2)n1)c1ccc(Br)cc1`?
TRb SRC2 PPI: -26%; TexasRed fluor: 1%; Tau FP inhib: 7%; JMJD2E inh: -9%; Tau fluor cs: 1%; Tau fibril ThT: -10%

What do the screens show for `COc1ccc(Nc2nc(N)c3cc(OC)c(OC)cc3n2)cc1`?
TRb SRC2 PPI: 3%; TexasRed fluor: -6%; Tau FP inhib: inconclusive; Tau fluor cs: 11µM*[quencher]; Tau fibril ThT: inconclusive

Results for CCOC(=O)C1CSc2[nH]c(=O)sc2C1c1ccccc1 (configuration not stated) ?
TRb SRC2 PPI: 3%; TexasRed fluor: -3%; Tau FP inhib: 7%; JMJD2E inh: -1%; Tau fluor cs: -19%; Tau fibril ThT: -19%

How did CCOC(=O)C(C(=O)Nc1ccc(C)cc1)C1CCCCC1 (configuration not stated) do in these assays?
TRb SRC2 PPI: 2%; TexasRed fluor: -3%; Tau FP inhib: 7%; JMJD2E inh: -5%; Tau fluor cs: -12%; Tau fibril ThT: -16%

What do the screens show for `O=C(O)CCN1C(=O)/C(=C\c2cccc(OCC(=O)Nc3ccc(Cl)cc3)c2)SC1=S`?
TRb SRC2 PPI: -6%; TexasRed fluor: -4%; Tau FP inhib: -4%; JMJD2E inh: -1%; Tau fluor cs: -16%; Tau fibril ThT: 13µM*

Results for Cc1cccn2c(=O)c3cc(C(=O)NCCc4ccccc4)c(=N)n(CCCn4ccnc4)c3nc12 ?
TRb SRC2 PPI: -30%; TexasRed fluor: inconclusive; Tau FP inhib: 25µM*; JMJD2E inh: 4%; Tau fluor cs: 11µM*[quencher]; Tau fibril ThT: 11µM*

What do the screens show for `CC(C)OCCCNC1=C(Cl)C(=O)c2ccccc2C1=O`?
TRb SRC2 PPI: 3%; TexasRed fluor: -5%; Tau FP inhib: 7%; JMJD2E inh: -12%; Tau fluor cs: inconclusive; Tau fibril ThT: 13µM*

What do the screens show for `Nc1ccccc1Nc1cc(-c2ccccc2)nn1-c1ccccc1`?
TRb SRC2 PPI: -15%; TexasRed fluor: 2%; Tau FP inhib: 16%; JMJD2E inh: inconclusive; Tau fluor cs: 14µM*[quencher]; Tau fibril ThT: inconclusive

Results for CCNC(=S)N(CCc1c(C)[nH]c2ccc(Cl)cc12)Cc1ccco1 ?
TRb SRC2 PPI: 5%; TexasRed fluor: -2%; Tau FP inhib: inconclusive; JMJD2E inh: 8%; Tau fluor cs: 13µM*[quencher]; Tau fibril ThT: -17%

Results for Cc1nc2c(C(=O)Nc3ccc(N4CCCC(O)C4)cc3)snc2c(=O)[nH]1 (configuration not stated) ?
TRb SRC2 PPI: 5%; TexasRed fluor: -2%; Tau FP inhib: -1%; JMJD2E inh: 1%; Tau fluor cs: inconclusive

How did Cc1cc(N2CCCC2)nc2ccc(NC(=S)NCCCOC(C)C)cc12 do in these assays?
TRb SRC2 PPI: -4%; TexasRed fluor: -1%; Tau FP inhib: 9%; JMJD2E inh: inconclusive; Tau fluor cs: -14%; Tau fibril ThT: -15%

Source: PubChem BioAssay (National Center for Advancing Translational Sciences (NCATS))
